Experimental data published in the supplement of paper PMC11172423.
A number with no mark means an inactive call.

Columns and labels:
[1] = tested on: Falciformispora senegalensis CBS197.79; assay: growth relative to untreated control; higher = less inhibition, active = 20 or less
Outline: (§1)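 Viability readout used either MTS (2 h, 490 nm) or resazurin (600 nm). Before this, hyphal fragments of M. mycetomatis MM55 or F. senegalensis CBS197.79 in colourless RPMI 1640 with L-glutamine and MOPS (68–72% transmission at 660 nm) had been exposed in 96-well plates to compound at 100 or 25 µM for 7 days at 37 °C. Growth denotes metabolic activity relative to the untreated growth control, with a medium-plus-dye blank subtracted from both.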

[2] = tested on: Madurella mycetomatis MM55; assay: as above
Outline: as §1

Compound	growth ([1]; 25 µM)	growth ([1]; 100 µM)	growth ([2]; 25 µM)	growth ([2]; 100 µM)
CS(=O)(=O)N1CCC(NC(=O)c2cc3ccc(C(F)(F)F)cc3[nH]2)CC1	90.8%	84.8%	101%	109%
CN(C)CCOc1ccc(/C(=C(/CCCl)c2ccccc2)c2ccccc2)cc1	0% (active)	0% (active)	7.23% (active)	6.66% (active)
O=C(Nc1cnc2ccccc2c1)c1ccccc1C(=O)c1ccc(F)cc1	88.2%	95.5%	92.9%	91.8%
CCN(CC)CCNC(=O)c1ccc(NC(=O)c2cc3c(C)nn(-c4ccc(Cl)cc4)c3s2)cc1	58.4%	61.2%	59.2%	108%
Cc1noc(C2CN(C(=O)c3ccc(Nc4nccc(-c5ccc(Cl)cc5)n4)cc3)C2)n1	73.8%	99.2%	122%	73.7%
Cc1onc(-c2ccccc2)c1-c1ccc(S(N)(=O)=O)cc1	97%	105%	117%	91.1%
Clc1cccc2cnsc12	96.1%	86.1%	125%	68.5%
COCC[C@H](NC(=O)c1cc2ccc(C(F)(F)F)cc2[nH]1)c1ccccc1	95.1%	92.9%	30.3%	52.2%
Cc1cc(OCCN2CCOCC2)nn1-c1ccc2ccccc2c1	105%	103%	85.8%	65%
Cc1nc(NCc2ccc(F)cc2)nc(NCC(C)(C)C)c1C	15.9% (active)	17.8% (active)	6.77% (active)	5.94% (active)
O=C(NCCCNc1nc(Nc2ccc(N3CCOCC3)cc2)ncc1C1CC1)C1CCC1	93.4%	95%	101%	72.1%
C[C@H](NC(=O)c1cc2ccc(F)cc2[nH]1)c1ccccc1	91.5%	101%	83.1%	82.5%
O=C(Nc1ncc([N+](=O)[O-])s1)c1ccccc1O	95.8%	100%	72.6%	91.8%
c1cc(-c2n[nH]c3ccc(-c4n[nH]c(C5CCCN5)n4)cc23)ccc1CNC1CC1 (stereo not drawn)	88.8%	84.8%	70.2%	31.7%
CC(C)NCc1cccc(-c2ccc(NC(=O)c3cccc(C#N)c3)cc2)c1	86.2%	27.9%	87.5%	5.95% (active)
CO[C@H]1C[C@H](O[C@@H]2/C(C)=C/C[C@@H]3C[C@@H](C[C@]4(CC[C@H](C)[C@@H](C5CCCCC5)O4)O3)OC(=O)[C@@H]3C=C(C)/C(=N/O)[C@H]4OC/C(=C\C=C\[C@@H]2C)[C@]43O)O[C@@H](C)[C@@H]1O	97.5%	89.3%	88.8%	111%
FC(F)(F)CNc1ncc2nc(Nc3cc(Cl)cc(Cl)c3)n(C3CCNCC3)c2n1	104%	107%	70.4%	4.54% (active)
Cc1cc(Nc2cn3cc(-c4cnn(C(F)F)c4)ccc3n2)nc(C)n1	94.1%	83.8%	95.2%	58.6%
Cc1nc(NC2(c3ccc(C#N)cc3)CC2)nc(NCC2COC2)c1C	97.1%	96.2%	87.8%	22.3%
Cc1nn(-c2cccc(Cl)c2)c2c1C(C(=O)c1ccc3c(c1)OCO3)CC(=O)N2 (stereo not drawn)	87.3%	91.7%	68.8%	88.3%
COc1ccc(CCNc2nccc(-c3cc(Cl)cc(C(F)(F)F)c3)n2)cc1	87.1%	94.6%	110%	116%
O=C(Nc1ncccc1O)c1ccc(S(=O)(=O)NCCc2cccs2)cc1	88.7%	88.7%	128%	70.6%
